Results taken from PubChem BioAssay (EPA / NIEHS).
Active and inactive are the calls of the source. The calls were made as follows: active = hit-call score of the fitted dose curve at least 0.9, where 1 is the maximum; inactive = score below 0.9.

Columns and labels:
Conditions in all cases: mRNA level, 48 h; actives raise or lower the signal
[1] = read-out: Early growth response protein 1 (EGR1) transcription factor, EGR1 (gene 1958); assay: LTEA_HepaRG_EGR1: Life Technologies and Expression Analysis (LTEA) Assay for Early growth response protein 1 (EGR1) transcription factor using HepaRG (AID 2283490)
How it was run: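 HepaRG, 48 h exposure, 8-pt half-log series from 100 uM, 0.5% DMSO vehicle; EGR1 transcript by TaqMan qRT-PCR (Fluidigm array), housekeeping-normalized; bidirectional fit relative to DMSO baseline.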

[2] = read-out: Ezrin (EZR), EZR (gene 7430); assay: LTEA_HepaRG_EZR: Life Technologies and Expression Analysis (LTEA) Assay for Ezrin (EZR) using HepaRG (AID 2283491)
How it was run: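 Gain or loss of EZR mRNA is scored relative to 0.5% DMSO in human HepaRG cultures treated 48 h with test chemicals in duplicate, eight half-log concentrations from 100 uM.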

[3] = read-out: Cytochrome P450 3A7 (Homo sapiens) (UniProt P24462); assay: LTEA_HepaRG_CYP3A7: Life Technologies and Expression Analysis (LTEA) Assay for CYP3A7 using HepaRG (AID 2283492)
How it was run: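 CYP3A7 transcript levels were read by TaqMan qRT-PCR on Fluidigm arrays after 48 h chemical exposure of human HepaRG cells, with housekeeping-gene normalisation. Eight half-log concentrations up to 100 uM in 0.5% DMSO were tested in duplicate.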

CYP3A5 (gene 1577) = assay: LTEA_HepaRG_CYP3A5: Life Technologies and Expression Analysis (LTEA) Assay for CYP3A5 using HepaRG (AID 2283493)
How it was run: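 mRNA levels were quantified by qRT-PCR on Fluidigm arrays and normalized to three housekeeping genes. Differentiated HepaRG cells received 48 h exposure (top 100 uM, half-log steps, 0.5% DMSO vehicle, duplicate); bidirectional fitting versus DMSO.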

[4] = read-out: Fatty Acid-Binding Protein 1 (FABP1), FABP1 (gene 2168); assay: LTEA_HepaRG_FABP1: Life Technologies and Expression Analysis (LTEA) Assay for Fatty Acid-Binding Protein 1 (FABP1) using HepaRG (AID 2283494)
How it was run: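 qRT-PCR readout of FABP1 transcript (normalized to three housekeeping genes) after 48 h chemical exposure of HepaRG cells; eight concentrations, half-log steps, max 100 uM, 0.5% DMSO vehicle; gain or loss fitted relative to DMSO baseline.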

[5] = read-out: Cytochrome P450 4A22 (Homo sapiens) (UniProt Q5TCH4); assay: LTEA_HepaRG_CYP4A22: Life Technologies and Expression Analysis (LTEA) Assay for Cytochrome P450 4A22 (CYP4A22) using HepaRG (AID 2283495)
How it was run: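 HepaRG, 48 h post-plating -> serum-free induction medium; dosed 48 h, duplicate, 8 conc. (100 uM top, half-log), 0.5% DMSO. Readout: CYP4A22 mRNA by qRT-PCR, ACTB/GAPDH/POLR2A normalization; gain/loss fit relative to DMSO.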

[6] = read-out: Glutathione S-Transferase (GSTA2), GSTA2 (gene 2939); assay: LTEA_HepaRG_GSTA2: Life Technologies and Expression Analysis (LTEA) Assay for Glutathione S-Transferase (GSTA2) using HepaRG (AID 2283497)
How it was run: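 qRT-PCR readout of GSTA2 transcript, normalized to three housekeeping genes, fitted bidirectionally against 0.5% DMSO baseline. Differentiated HepaRG cells received compound for 48 h at 8 concentrations (top 100 uM, half-log steps).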

[7] = read-out: Glutamate-cysteine ligase catalytic (GCLC), GCLC (gene 2729); assay: LTEA_HepaRG_GCLC: Life Technologies and Expression Analysis (LTEA) Assay for Glutamate-cysteine ligase catalytic (GCLC) using HepaRG (AID 2283498)
How it was run: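 HepaRG, 48 h exposure, 8-pt half-log series from 100 uM, 0.5% DMSO vehicle; TaqMan qRT-PCR for GCLC mRNA, housekeeping-normalized; bidirectional curve fit vs DMSO baseline.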

[8] = read-out: growth arrest and DNA damage 45 (GADD45G), GADD45G (gene 10912); assay: LTEA_HepaRG_GADD45G: Life Technologies and Expression Analysis (LTEA) Assay for growth arrest and DNA damage 45 (GADD45G) using HepaRG (AID 2283499)
How it was run: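 HepaRG, 48 h exposure, top 100 uM, half-log 8-point series, 0.5% DMSO vehicle, duplicates. Readout: GADD45G transcript by qRT-PCR (Fluidigm array), housekeeping-normalised (ACTB/GAPDH/POLR2A). Bidirectional curve fit vs DMSO baseline.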

[9] = read-out: Cytochrome P450 7A1 (Homo sapiens) (UniProt P22680); assay: LTEA_HepaRG_CYP7A1: Life Technologies and Expression Analysis (LTEA) Assay for Cytochrome P450 7A1 (CYP7A1) using HepaRG (AID 2283496)
How it was run: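 HepaRG, 48 h exposure, 8-pt half-log series from 100 uM, 0.5% DMSO vehicle, duplicates. Readout: TaqMan qRT-PCR mRNA vs three housekeeping genes; bidirectional curve fit against DMSO baseline.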

Measured: AC50

Chain of Cytochrome P450 3A7 (Homo sapiens) (P24462 whole entry, looked up): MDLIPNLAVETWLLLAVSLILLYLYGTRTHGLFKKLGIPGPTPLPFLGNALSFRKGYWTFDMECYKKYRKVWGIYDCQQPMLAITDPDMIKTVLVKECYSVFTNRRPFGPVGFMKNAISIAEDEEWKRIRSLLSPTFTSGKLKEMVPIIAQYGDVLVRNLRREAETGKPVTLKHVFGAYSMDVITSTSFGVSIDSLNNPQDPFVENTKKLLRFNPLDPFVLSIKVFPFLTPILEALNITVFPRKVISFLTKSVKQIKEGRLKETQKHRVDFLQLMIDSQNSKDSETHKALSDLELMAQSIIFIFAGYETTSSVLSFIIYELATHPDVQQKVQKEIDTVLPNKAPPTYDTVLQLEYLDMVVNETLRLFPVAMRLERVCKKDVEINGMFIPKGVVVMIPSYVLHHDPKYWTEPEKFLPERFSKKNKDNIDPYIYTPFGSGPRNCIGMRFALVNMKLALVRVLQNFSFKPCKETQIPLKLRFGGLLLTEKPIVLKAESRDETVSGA

COCC(=O)N(c1c(C)cccc1C)C(C)C(=O)OC (stereo unspecified)
active: [4] 31.7 µM
not listed: [8] | [9]
inactive: all other assays above

CC(C)(C)C(=O)C(Oc1ccc(Cl)cc1)n1cncn1 (stereo unspecified)
active: [3] 12.1 µM | [4] 50 µM | [5] 30.1 µM
not listed: [6] | [9]
inactive: all other assays above

CCOc1nc(C(Cl)(Cl)Cl)ns1
active: [1] 1.12 µM | [3] 2.43 µM | [7] 0.939 µM
not listed: [5] | [9]
inactive: all other assays above

CCOP(=O)(OCC)Oc1nc(Cl)c(Cl)cc1Cl
active: [1] 83.4 µM | [3] 92.1 µM | [4] 82.6 µM | [5] 90.1 µM | [6] 75.5 µM | [7] 84.1 µM
inactive: [2] | CYP3A5 (gene 1577)

CN/C(=N\[N+](=O)[O-])NCc1cnc(Cl)s1
active: [4] 33.4 µM
not listed: [9]
inactive: all other assays above

CCN(CC)c1nc(C)cc(OP(=S)(OC)OC)n1
active: [3] 8.23 µM | [4] 50 µM
not listed: [9]
inactive: all other assays above

CNC(=O)Oc1cccc2ccccc12
not listed: [9]
inactive: all other assays above

Cc1cc(C)nc(Nc2ccccc2)n1
not listed: [9]
inactive: all other assays above

Nc1c(Cl)c(F)nc(OCC(=O)O)c1Cl
not listed: [9]
inactive: all other assays above

CC(C)N1C(=O)N(c2ccccc2)CSC1=NC(C)(C)C
active: [2] 50 µM | [4] 44.8 µM | [5] 63.6 µM | [9] 70.4 µM | [6] 82.3 µM | [7] 81.8 µM | [8] 76.1 µM
inactive: [1] | [3] | CYP3A5 (gene 1577)

CC(C)Oc1cccc(NC(=O)c2ccccc2C(F)(F)F)c1
active: [6] 50 µM
not listed: [2]
inactive: all other assays above

CC(C)Nc1nc(Cl)nc(NC(C)C)n1
active: [3] 2.51 µM | [4] 19.2 µM
not listed: [9]
inactive: all other assays above

CC(C)NC(=O)N1CC(=O)N(c2cc(Cl)cc(Cl)c2)C1=O
active: [4] 13.2 µM | [5] 8.83 µM | [6] 25 µM | [8] 50 µM
not listed: [9]
inactive: all other assays above

CCCN(CC)CC1COC2(CCC(C(C)(C)C)CC2)O1 (stereo unspecified)
not listed: [2] | [8]
inactive: all other assays above

N#Cc1c(Cl)cccc1Cl
inactive: all assays above

CSC(=O)c1c(C(F)F)nc(C(F)(F)F)c(C(=O)SC)c1CC(C)C
active: [3] 12.6 µM | [4] 9.87 µM | [5] 80.7 µM | [6] 88.2 µM | [8] 65.3 µM
inactive: [1] | [2] | CYP3A5 (gene 1577) | [7]

CC(C)=CC1C(C(=O)OCc2coc(Cc3ccccc3)c2)C1(C)C (stereo unspecified)
not listed: [3]
inactive: all other assays above

CN=C=S
inactive: all assays above

COc1ccc(-c2ccccc2)cc1NNC(=O)OC(C)C
not listed: [9]
inactive: all other assays above

CCCCC(C#N)(Cn1cncn1)c1ccc(Cl)cc1 (stereo unspecified)
active: [3] 3.89 µM | [4] 13.1 µM | [5] 51.8 µM | [8] 11.7 µM
not listed: [9]
inactive: all other assays above

COCC(C)N(C(=O)CCl)c1c(C)csc1C (stereo unspecified)
active: [4] 50 µM | [9] 29.5 µM | [6] 25 µM | [7] 50 µM
not listed: [5]
inactive: all other assays above

Clc1cccc(C(Cl)(Cl)Cl)n1
not listed: [2]
inactive: all other assays above

Cc1c(COC(=O)[C@@H]2[C@H](/C=C(\Cl)C(F)(F)F)C2(C)C)cccc1-c1ccccc1
active: [3] 4.87 µM | [4] 35 µM
not listed: [9]
inactive: all other assays above

CCCC(=NOCC)C1=C(O)CC(CC(C)SCC)CC1=O (stereo unspecified)
not listed: [2]
inactive: all other assays above

CC1(C)CCC(=Cc2ccc(Cl)cc2)C1(O)Cn1cncn1 (stereo unspecified)
active: [4] 4.41 µM | [5] 14.6 µM
not listed: [3] | [9]
inactive: all other assays above

O=C1C2CC=CCC2C(=O)N1SC(Cl)(Cl)Cl (stereo unspecified)
not listed: [9]
inactive: all other assays above

C=C(C)CN(CC)c1c([N+](=O)[O-])cc(C(F)(F)F)cc1[N+](=O)[O-]
active: [4] 50 µM
inactive: all other assays above

CS(=O)(=O)c1cc(C(F)(F)F)ccc1C(=O)c1cnoc1C1CC1
not listed: [9]
inactive: all other assays above

CC(C)C1(C)N=C(c2ncccc2C(=O)O)NC1=O (stereo unspecified)
not listed: [9]
inactive: all other assays above

CS(=O)(=O)c1ccc(C(=O)C2C(=O)CCCC2=O)c([N+](=O)[O-])c1
inactive: all assays above

CCOc1nc(F)cc2nc(S(=O)(=O)Nc3c(Cl)cccc3Cl)nn12
active: [3] 9.92 µM | [9] 36.7 µM
inactive: all other assays above

Clc1nc(Cl)nc(Nc2ccccc2Cl)n1
not listed: [9]
inactive: all other assays above

CC1(C)C(C(=O)OC(C#N)c2cccc(Oc3ccccc3)c2)C1(C)C (stereo unspecified)
not listed: [9]
inactive: all other assays above

COP(=S)(OC)Oc1ccc([N+](=O)[O-])c(C)c1
not listed: [9]
inactive: all other assays above

COC(=O)NS(=O)(=O)c1ccc(N)cc1
inactive: all assays above
